# Source: PubChem BioAssay (Tox21)
# Inconclusive results are not listed. Values without a mark were called inactive. Calls of active or inactive are those of the source. Calls follow the shape of the dose curve; as a rule, active = well fitted activation curve with a large enough effect in the signal ratio in the repeat runs (not every such curve was filed as active); inconclusive = weak or mixed curves; inactive = flat fitted curve, though single readings scatter; the % refers to the signal ratio.
# Experiment: p53 small molecule agonists, cell-based qHTS assay (AID 1963582)
# Settings: HCT-116 p53RE-bla reporter, beta-lactamase FRET ratio, 16 h; series mostly up to 66 µM; activation: at the top concentration
# Excerpt: National Center for Advancing Translational Sciences [NCATS]
# Division of Preclinical Innovation [DPI]
# U.S. Environmental Protection Agency [EPA]
# National Institutes of Environmental Health Sciences [NIEHS]
# National Toxicology Program [NTP]
# U.S. Food and Drug Administration [FDA]
# p53, a tumor suppressor protein, is activated following cellular insult, including DNA damage and other cellular stresses. The activation of p53 regulates cell fate by inducing DNA repair, cell cycle arrest, apoptosis, or cellular senescence. The activation of p53, therefore, is a good indicator of DNA damage and other cellular stresses. […] The activation of the reporter gene under culture conditions can be detected by fluorescence intensity. This cell line was used to screen the Tox21 10K compound library in a 1536-well plate format and to identify agonists that activate the p53 signaling pathway.
# Tox21 Assay Protocol Summary:
# The p53RE-bla cells were dispensed at 4,000 cells/5 ul/well in 1536-well black wall/clear bottom plates using a Multidrop dispenser. After the assay plates were incubated at a 37 C/5% CO2 incubator for 5 hours, 23 nL of compounds dissolved in DMSO, positive controls or DMSO only was transferred to the assay plate by a pin tool. The plates were incubated at 37 C for 16 hours. After 1 uL of LiveBLAzerTM B/G FRET substrate was added using a Flying Reagent Dispenser, the plates were incubated at room temperature for 2 hours, and fluorescence intensity was measured by an Envision plate reader.
# % is scaled to controls: 0 for no effect and ±100 for the full control effect; potency is read from the fitted curve at half-maximal effect.
SMILES,activation,Potency
CC(=O)[C@H]1[C@H](C#N)C[C@H]2[C@@H]3CC=C4C[C@@H](O)CC[C@]4(C)[C@H]3CC[C@@]21C,4.2% [at 30.3 µM],
CNCCCC1c2ccccc2C=Cc2ccccc21,-1.73% [at 30.3 µM],
CCCC(=O)OCC,-1.78%,
CCCCCCCCCCCCN1CCCCCC1=O,-7.79%,
O=C(NCC(O)CO)c1c(I)c(C(=O)NCC(O)CO)c(I)c(N(CCO)C(=O)CO)c1I (stereo not given),1.49% [at 30.3 µM],
Cc1cc(O)c(C(C)C)cc1Cl,,inactive
C=C(C)C(=O)OCCOC1CC2CC1C1C=CCC21 (stereo not given),-0.703%,
CCc1nn(CCCN2CCN(c3cccc(Cl)c3)CC2)c(=O)n1CCOc1ccccc1,-4.67% [at 30.3 µM],
Cc1cc([N+](=O)[O-])ccc1N,0.0936%,
CC(=O)OC(C)C[N+](C)(C)C (stereo not given),0.581% [at 30.3 µM],
CN1CCCN=C1/C=C/c1cccs1,0.246% [at 30.3 µM],
CCC(=O)/C=C/c1ccc(OC)cc1,-2.72%,
Cc1cc(O)c2ccccc2c1O,-0.725% [at 30.3 µM],
O=C(c1ccccc1)c1cc(Cl)ccc1O,5%,
O=C1CCCCCCCCCCCCCCO1,1.39%,
Cc1cccc(N(C)C(=S)Oc2ccc3c(c2)C2CCC3C2)c1 (stereo not given),-2.41% [at 30.3 µM],
CCCC(C)CC (stereo not given),-4.97%,
CCCCCC1Nc2cc(C(F)(F)F)c(S(N)(=O)=O)cc2S(=O)(=O)N1 (stereo not given),0.113% [at 30.3 µM],
COC(=O)C1=C(C)NC(C)=C(C(=O)OCC(C)=O)C1c1ccccc1[N+](=O)[O-] (stereo not given),-3.88% [at 30.3 µM],
CCCCCCCCCCCCCCCS(=O)(=O)Oc1ccccc1,3.35% [at 30.3 µM],

SMILES,activation,Potency
Brc1ccccc1-c1ccccc1,1.49%,
CC(C)Nc1ccc(NC(C)C)c2c1C(=O)c1ccccc1C2=O,0.728% [at 30.3 µM],
COc1c2occc2cc2ccc(=O)oc12,,inactive
CCOC(=O)Nc1ccc2c(c1)N(C(=O)CCN1CCOCC1)c1ccccc1S2,-0.491% [at 30.3 µM],
CC1=C(C/C=C(\C)CCC[C@H](C)CCC[C@H](C)CCCC(C)C)C(=O)c2ccccc2C1=O,-4.38% [at 30.3 µM],
O=C(/C=C/c1ccc(O)c(O)c1)O[C@@H]1C[C@@](OC(=O)/C=C/c2ccc(O)c(O)c2)(C(=O)O)C[C@@H](O)[C@@H]1O,-0.602% [at 30.3 µM],
C[C@](N)(Cc1ccc(O)cc1)C(=O)O,-6.7% [at 5.99 µM],
C=Cc1ccc(OC(C)=O)cc1,-2.27%,
NS(=O)(=O)c1ccc(C(=O)O)cc1,-1.71% [at 30.3 µM],
CCCCCOc1ccccc1/C(=C\SC)n1ccnc1,11.9% [at 30.3 µM],
c1ccc(-c2ccccn2)nc1,0.592%,
CCOCN(C(=O)CS(=O)(=O)O)c1c(C)cccc1CC,-0.129%,
ClC(Cl)(Cl)c1ccc(C(Cl)(Cl)Cl)cc1,-0.994%,
CNCc1ccc(NC(=O)c2c[nH]c3c2C(=O)CCC3)cc1,-1.49%,
CC(C)=CCC[C@](C)(O)[C@@H]1CC=C(C)CC1,0.0658%,
O=S(c1cc(Cl)cc(Cl)c1O)c1cc(Cl)cc(Cl)c1O,,17.8 µM (active)
CS(=O)(=O)c1ccc([C@@H](O)[C@@H](CF)NC(=O)C(Cl)Cl)cc1,0.103% [at 30.3 µM],
CC(=O)c1ccc2c(c1)[C@H](NC(=O)c1ccc(F)cc1)[C@@H](O)C(C)(C)O2,0.184%,
CCc1cc(C(C)(C)C)c(O)c(C(C)(C)C)c1,,inactive
CN(C)CC/C=C1\c2ccccc2COc2ccccc21,1.37% [at 30.3 µM],
